The record followed here is PubChem BioAssay (EPA / NIEHS).

Records with an inconclusive call do not appear. The source made the active and inactive calls. The calls were made as follows, unless noted: active = hit-call score of the fitted dose curve at least 0.9, where 1 is the maximum; inactive = score below 0.9.

Test [1] addresses Myc proto-oncogene protein (Homo sapiens) (UniProt P01106). In words: ATG_Myc_CIS: Attagene CIS-FACTORIAL HepG2 Assay for human Myelocytomatosis (Myc) Proto-Oncogene Transcription Factor (AID 2282990). Particulars: HepG2, Attagene cis-reporter transcription factor activity; actives raise or lower the signal. A digest of the protocol:
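HepG2, transient MRTU transfection (cis promoters, endogenous TFs); 24 h dosing; TriZol RNA → oligo(dT) RT → PCR → 6-FAM primer extension → HpaI cut → CE. Bidirectional fit vs DMSO.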

The nature of test [2]: ATG_NF_kB_CIS: Attagene CIS-FACTORIAL HepG2 Assay for human Nuclear Factor Kappa B (NF-kB) (AID 2282991). Particulars: HepG2 Attagene cis-factorial NF-kB reporter mRNA; actives raise or lower the signal. A digest of the protocol: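 HepG2 cells transfected with cis-promoter-driven reporter units, so endogenous transcription factor activity is measured. Reporter mRNA quantified 24 h after dosing by RT-PCR and capillary electrophoresis, with bidirectional fitting against DMSO.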

The nature of test [3]: ATG_NRF2_ARE_CIS: Attagene CIS-FACTORIAL HepG2 Assay for human Nuclear Factor Erythroid 2 Related Factor 2 (NFR2) response to Antioxidant Response Elements (ARE) (AID 2282992). Conditions: HepG2 Attagene ARE/NRF2 reporter, transcription factor activity; actives raise or lower the signal. A digest of the protocol: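 Fluorescence intensity of reporter-specific cDNA fragments, separated by capillary electrophoresis, reflects mRNA induction in transfected HepG2 cells at 24 h. Activity is fitted bidirectionally, DMSO serving as baseline.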

Test [4] in a line: ATG_Oct_MLP_CIS: Attagene CIS-FACTORIAL HepG2 Assay for human Octamer-Binding Transcription Factor (Oct) (AID 2282993). Particulars: HepG2 Attagene cis-factorial Oct reporter, mRNA; actives raise or lower the signal. In short, it runs like this:
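Multiplexed cis-reporter assay in human liver HepG2 cells, 24 h incubation. Reporter RNA amplified and labelled, then resolved by capillary electrophoresis; DMSO serves as negative control and baseline.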

Test [5] deals with Cellular tumor antigen p53 (Homo sapiens) (UniProt P04637). The test can be described thus: ATG_p53_CIS: Attagene CIS-FACTORIAL HepG2 Assay for human p53 Transcription Factor (AID 2282994). Conditions: HepG2 p53 cis-element reporter, Attagene mRNA; actives raise or lower the signal. A digest of the protocol: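 Transiently transfected HepG2 (multiple cis reporter transcription units); exposure 24 h; reporter RNA via RT-PCR, 6-FAM extension, 2 h HpaI digest at 37 C, CE detection; DMSO baseline.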

The target of test [6] is human Peroxisome Proliferator-activated Receptor delta (PPARd), PPARD (gene 5467) (UniProt Q03181). In words: ATG_PPARd_TRANS: Attagene TRANS-FACTORIAL HepG2 Assay for human Peroxisome Proliferator-activated Receptor delta (PPARd) (AID 2283002; active = hit-call score of the fitted dose curve at least 0.9, where 1 is the maximum). A digest of the protocol: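 Transient HepG2 transfection (multiple GAL4-UAS RTUs, chimeric receptor-Gal4); 24 h dosing; total RNA → oligo(dT) RT → PCR → 6-FAM primer extension → HpaI cut → CE. Positive direction vs DMSO.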

Test [7] deals with Retinoic acid receptor alpha (Homo sapiens) (UniProt P10276). In words: ATG_RARa_TRANS: Attagene TRANS-FACTORIAL HepG2 Assay for human Retinoic Acid Receptor alpha (RARa) (AID 2283005; active = hit-call score of the fitted dose curve at least 0.9, where 1 is the maximum). In short, it runs like this: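 Reporter transcripts, measured by RT-PCR with fluorescent labeling and capillary electrophoresis after 24 h dosing, reflect activity of an exogenous human RARa–GAL4 fusion in transiently transfected HepG2. Fitted for increase relative to DMSO.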

The target in test [8] is human Retinoic Acid Receptor gamma (RARg), RARG (gene 5916) (UniProt P13631). The test can be described thus: ATG_RARg_TRANS: Attagene TRANS-FACTORIAL HepG2 Assay for human Retinoic Acid Receptor gamma (RARg) (AID 2283009; active = hit-call score of the fitted dose curve at least 0.9, where 1 is the maximum). In short, it runs like this: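 Gain-of-signal relative to DMSO is reported from fluorescent capillary electrophoresis of RT-PCR reporter products. These came from HepG2 cells expressing transfected RARg-GAL4 chimeras with UAS reporters, harvested 24 h after dosing.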

The target of test [9] is human RAR-related Orphan Receptor beta (RORb), RORB (gene 6096) (UniProt Q92753). The test can be described thus: ATG_RORb_TRANS: Attagene TRANS-FACTORIAL HepG2 Assay for human RAR-related Orphan Receptor beta (RORb) (AID 2283010; active = hit-call score of the fitted dose curve at least 0.9, where 1 is the maximum). A digest of the protocol:
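Multiplexed transcription-factor reporter assay: HepG2 cells transiently carrying NR-Gal4/GAL4-UAS constructs, 24 h treatment, mRNA quantified by RT-PCR plus capillary electrophoresis fluorescence; activity scored as induction over DMSO.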

For test [10], the target named is human Peroxisome Proliferator-activated Receptor alpha (PPARa), PPARA (gene 5465) (UniProt Q07869). In words: ATG_PPARa_TRANS: Attagene TRANS-FACTORIAL HepG2 Assay for human Peroxisome Proliferator-activated Receptor alpha (PPARa) (AID 2283001; active = hit-call score of the fitted dose curve at least 0.9, where 1 is the maximum). A digest of the protocol:
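Transfected HepG2 cells treated with test chemical for 24 h. RNA isolated, reverse-transcribed with oligo(dT), PCR-amplified, FAM-labelled and HpaI-digested. Fragments sized by capillary electrophoresis; gain-of-signal fit relative to DMSO.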

Test [11] addresses human Retinoic Acid Receptor beta (RARb), RARB (gene 5915) (UniProt P10826). In words: ATG_RARb_TRANS: Attagene TRANS-FACTORIAL HepG2 Assay for human Retinoic Acid Receptor beta (AID 2283004; active = hit-call score of the fitted dose curve at least 0.9, where 1 is the maximum). A digest of the protocol: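 HepG2 cells were transiently transfected with GAL4-UAS reporter units that report activity of exogenous chimeric NR-Gal4 proteins, then exposed to compound for 24 h. Reporter mRNA was quantified by RT-PCR with capillary electrophoresis fluorescence, as gain of signal over DMSO.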

Test [12] concerns the target human RAR-related Orphan Receptor gamma (RORg), RORC (gene 6097) (UniProt P51449). In words: ATG_RORg_TRANS: Attagene TRANS-FACTORIAL HepG2 Assay for human RAR-related Orphan Receptor gamma (RORg) (AID 2283011; active = hit-call score of the fitted dose curve at least 0.9, where 1 is the maximum). A digest of the protocol: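 HepG2 cells transiently transfected with GAL4-UAS reporter units and chimeric RORg-Gal4 construct; after 24 h chemical exposure, reporter mRNA measured by RT-PCR with fluorescent capillary electrophoresis, gain of signal fitted against DMSO.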

Test [13] has as its target Peroxisome proliferator-activated receptor gamma (Homo sapiens) (UniProt P37231). The test can be described thus: ATG_PPARg_TRANS: Attagene TRANS-FACTORIAL HepG2 Assay for human Peroxisome Proliferator-activated Receptor-gamma (PPARg) (AID 2283007; active = hit-call score of the fitted dose curve at least 0.9, where 1 is the maximum). A digest of the protocol: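 HepG2 cells are transiently transfected with GAL4-UAS reporter units driven by chimeric NR-Gal4 fusions and dosed for 24 h. Reporter mRNA is quantified by RT-PCR, 6-FAM labelling, HpaI digestion and capillary electrophoresis. Induction is scored against DMSO.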

Test [14] has as its target Nuclear receptor subfamily 1 group I member 2 (Homo sapiens) (UniProt O75469). In words: ATG_PXR_TRANS: Attagene TRANS-FACTORIAL HepG2 Assay for human Pregnane X Receptor (PXR) (AID 2283008; active = hit-call score of the fitted dose curve at least 0.9, where 1 is the maximum). A digest of the protocol: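 Transient HepG2 transfectants carrying multiplexed reporter transcription units; PXR activity read through a Gal4 chimera. 24 h exposure. RT-PCR/CE fluorescence; upward curve fit referenced to DMSO.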

Chain of Retinoic acid receptor alpha (Homo sapiens) (P10276 whole entry, looked up, the tested form may be a part): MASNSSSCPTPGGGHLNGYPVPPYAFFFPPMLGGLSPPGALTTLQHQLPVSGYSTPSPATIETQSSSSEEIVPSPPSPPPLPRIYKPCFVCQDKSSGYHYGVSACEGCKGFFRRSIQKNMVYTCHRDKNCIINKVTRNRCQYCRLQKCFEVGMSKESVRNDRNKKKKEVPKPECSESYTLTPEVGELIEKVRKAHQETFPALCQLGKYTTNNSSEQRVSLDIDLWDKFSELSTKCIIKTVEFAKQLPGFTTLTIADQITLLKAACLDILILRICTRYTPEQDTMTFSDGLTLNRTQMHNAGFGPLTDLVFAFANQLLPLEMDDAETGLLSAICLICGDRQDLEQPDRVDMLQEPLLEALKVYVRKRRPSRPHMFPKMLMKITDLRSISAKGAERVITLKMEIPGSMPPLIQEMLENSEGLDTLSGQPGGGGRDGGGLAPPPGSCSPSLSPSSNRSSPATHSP
Chain of Peroxisome proliferator-activated receptor gamma (Homo sapiens) (P37231 whole entry, looked up, the tested form may be a part): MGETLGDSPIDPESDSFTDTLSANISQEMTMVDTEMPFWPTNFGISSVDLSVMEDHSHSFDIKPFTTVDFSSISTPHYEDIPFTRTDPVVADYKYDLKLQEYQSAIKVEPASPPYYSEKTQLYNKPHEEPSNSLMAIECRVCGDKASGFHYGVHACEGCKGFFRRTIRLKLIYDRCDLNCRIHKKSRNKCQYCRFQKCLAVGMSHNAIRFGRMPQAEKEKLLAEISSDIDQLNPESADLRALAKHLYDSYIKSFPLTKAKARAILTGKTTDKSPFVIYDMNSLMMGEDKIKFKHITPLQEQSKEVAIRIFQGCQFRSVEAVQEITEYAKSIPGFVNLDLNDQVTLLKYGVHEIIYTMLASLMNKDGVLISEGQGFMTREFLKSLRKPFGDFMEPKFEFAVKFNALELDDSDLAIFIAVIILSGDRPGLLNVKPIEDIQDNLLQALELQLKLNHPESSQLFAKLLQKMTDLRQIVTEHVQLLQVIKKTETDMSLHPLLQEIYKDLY
Chain of human RAR-related Orphan Receptor gamma (RORg), RORC (gene 6097) (P51449 whole entry, looked up, the tested form may be a part): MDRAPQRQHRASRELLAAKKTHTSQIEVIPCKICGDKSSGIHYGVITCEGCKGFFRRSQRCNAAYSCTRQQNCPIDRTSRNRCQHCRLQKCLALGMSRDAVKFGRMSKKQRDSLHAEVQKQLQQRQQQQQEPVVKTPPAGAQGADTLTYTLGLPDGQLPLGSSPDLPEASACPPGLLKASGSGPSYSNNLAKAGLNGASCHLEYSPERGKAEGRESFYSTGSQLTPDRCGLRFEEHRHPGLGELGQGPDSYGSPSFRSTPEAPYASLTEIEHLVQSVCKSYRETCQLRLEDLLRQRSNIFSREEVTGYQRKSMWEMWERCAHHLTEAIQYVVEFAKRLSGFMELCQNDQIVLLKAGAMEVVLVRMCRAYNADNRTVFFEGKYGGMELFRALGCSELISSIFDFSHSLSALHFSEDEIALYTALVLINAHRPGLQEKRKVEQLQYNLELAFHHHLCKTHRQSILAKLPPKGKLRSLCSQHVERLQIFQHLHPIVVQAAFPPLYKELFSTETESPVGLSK
Chain of human Peroxisome Proliferator-activated Receptor delta (PPARd), PPARD (gene 5467) (Q03181 whole entry, looked up, the tested form may be a part): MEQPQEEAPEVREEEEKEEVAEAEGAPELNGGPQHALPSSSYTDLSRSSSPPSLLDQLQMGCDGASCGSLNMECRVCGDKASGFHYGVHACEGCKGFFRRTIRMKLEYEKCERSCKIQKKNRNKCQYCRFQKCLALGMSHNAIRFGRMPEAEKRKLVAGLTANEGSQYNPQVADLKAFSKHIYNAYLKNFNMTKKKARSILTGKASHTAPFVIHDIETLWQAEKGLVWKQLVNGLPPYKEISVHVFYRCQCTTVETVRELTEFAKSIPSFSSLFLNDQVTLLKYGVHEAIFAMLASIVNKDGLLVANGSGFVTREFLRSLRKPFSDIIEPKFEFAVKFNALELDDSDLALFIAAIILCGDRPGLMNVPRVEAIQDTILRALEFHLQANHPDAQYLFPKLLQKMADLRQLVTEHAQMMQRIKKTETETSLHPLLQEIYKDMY
Chain of human RAR-related Orphan Receptor beta (RORb), RORB (gene 6096) (Q92753 whole entry, looked up, the tested form may be a part): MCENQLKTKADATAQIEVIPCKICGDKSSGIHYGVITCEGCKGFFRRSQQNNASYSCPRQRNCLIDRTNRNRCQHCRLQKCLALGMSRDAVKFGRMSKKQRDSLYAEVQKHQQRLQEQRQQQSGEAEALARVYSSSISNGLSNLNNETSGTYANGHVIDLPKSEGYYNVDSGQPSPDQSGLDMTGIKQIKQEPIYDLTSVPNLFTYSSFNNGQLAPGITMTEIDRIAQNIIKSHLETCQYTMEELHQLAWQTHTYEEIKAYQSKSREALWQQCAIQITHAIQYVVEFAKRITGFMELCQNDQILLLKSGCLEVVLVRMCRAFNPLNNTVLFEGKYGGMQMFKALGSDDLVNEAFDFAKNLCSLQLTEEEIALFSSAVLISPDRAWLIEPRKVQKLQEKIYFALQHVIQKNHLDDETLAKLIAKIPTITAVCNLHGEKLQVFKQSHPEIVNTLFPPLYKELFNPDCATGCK
Chain of Nuclear receptor subfamily 1 group I member 2 (Homo sapiens) (O75469 whole entry, looked up, the tested form may be a part): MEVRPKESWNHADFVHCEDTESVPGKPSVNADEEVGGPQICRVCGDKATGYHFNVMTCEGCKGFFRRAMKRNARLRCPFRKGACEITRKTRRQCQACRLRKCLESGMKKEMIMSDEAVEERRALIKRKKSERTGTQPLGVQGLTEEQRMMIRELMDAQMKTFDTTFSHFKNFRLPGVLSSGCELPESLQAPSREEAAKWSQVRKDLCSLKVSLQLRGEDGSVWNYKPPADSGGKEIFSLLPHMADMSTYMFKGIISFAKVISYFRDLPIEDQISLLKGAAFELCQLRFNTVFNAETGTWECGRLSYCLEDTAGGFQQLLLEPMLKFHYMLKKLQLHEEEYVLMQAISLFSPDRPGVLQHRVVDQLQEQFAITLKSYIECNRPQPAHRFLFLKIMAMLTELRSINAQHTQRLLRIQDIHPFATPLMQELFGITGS
Chain of human Retinoic Acid Receptor beta (RARb), RARB (gene 5915) (P10826 whole entry, looked up, the tested form may be a part): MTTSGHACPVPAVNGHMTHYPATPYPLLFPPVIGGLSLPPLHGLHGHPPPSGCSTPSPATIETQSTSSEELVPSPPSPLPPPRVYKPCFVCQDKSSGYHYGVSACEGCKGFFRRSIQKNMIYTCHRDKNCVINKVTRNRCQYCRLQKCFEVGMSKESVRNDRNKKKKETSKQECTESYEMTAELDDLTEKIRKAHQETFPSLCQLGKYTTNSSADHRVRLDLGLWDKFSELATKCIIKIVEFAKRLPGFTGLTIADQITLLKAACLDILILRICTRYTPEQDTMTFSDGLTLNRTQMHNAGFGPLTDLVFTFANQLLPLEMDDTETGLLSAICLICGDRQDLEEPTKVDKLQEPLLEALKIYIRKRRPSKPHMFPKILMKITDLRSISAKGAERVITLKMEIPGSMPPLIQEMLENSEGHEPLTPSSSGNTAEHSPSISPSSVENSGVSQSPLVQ
Chain of Myc proto-oncogene protein (Homo sapiens) (P01106 whole entry, looked up): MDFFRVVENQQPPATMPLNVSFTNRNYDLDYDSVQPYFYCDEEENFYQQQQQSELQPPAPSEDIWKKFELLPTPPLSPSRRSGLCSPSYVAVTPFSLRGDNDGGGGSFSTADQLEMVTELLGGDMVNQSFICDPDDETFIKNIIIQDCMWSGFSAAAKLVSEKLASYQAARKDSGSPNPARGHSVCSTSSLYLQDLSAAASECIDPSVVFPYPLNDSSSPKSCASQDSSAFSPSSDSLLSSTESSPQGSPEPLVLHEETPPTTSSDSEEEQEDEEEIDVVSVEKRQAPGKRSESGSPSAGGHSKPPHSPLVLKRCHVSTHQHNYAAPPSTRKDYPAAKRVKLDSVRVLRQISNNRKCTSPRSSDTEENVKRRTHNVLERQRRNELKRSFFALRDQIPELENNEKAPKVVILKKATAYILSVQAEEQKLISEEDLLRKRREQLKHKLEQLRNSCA
Chain of human Retinoic Acid Receptor gamma (RARg), RARG (gene 5916) (P13631 whole entry, looked up, the tested form may be a part): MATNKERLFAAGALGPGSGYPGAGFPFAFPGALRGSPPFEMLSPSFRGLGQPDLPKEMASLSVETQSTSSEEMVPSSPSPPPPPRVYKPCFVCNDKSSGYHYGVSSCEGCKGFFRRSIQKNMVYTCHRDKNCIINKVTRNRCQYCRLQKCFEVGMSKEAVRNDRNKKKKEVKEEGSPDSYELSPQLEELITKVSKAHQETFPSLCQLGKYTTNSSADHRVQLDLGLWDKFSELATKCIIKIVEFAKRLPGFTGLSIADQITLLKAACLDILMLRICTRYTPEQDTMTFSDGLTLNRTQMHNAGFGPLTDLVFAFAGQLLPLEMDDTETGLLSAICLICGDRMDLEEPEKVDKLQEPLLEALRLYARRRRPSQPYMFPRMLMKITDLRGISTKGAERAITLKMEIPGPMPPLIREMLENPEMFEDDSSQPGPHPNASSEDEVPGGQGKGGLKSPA
Chain of human Peroxisome Proliferator-activated Receptor alpha (PPARa), PPARA (gene 5465) (Q07869 whole entry, looked up, the tested form may be a part): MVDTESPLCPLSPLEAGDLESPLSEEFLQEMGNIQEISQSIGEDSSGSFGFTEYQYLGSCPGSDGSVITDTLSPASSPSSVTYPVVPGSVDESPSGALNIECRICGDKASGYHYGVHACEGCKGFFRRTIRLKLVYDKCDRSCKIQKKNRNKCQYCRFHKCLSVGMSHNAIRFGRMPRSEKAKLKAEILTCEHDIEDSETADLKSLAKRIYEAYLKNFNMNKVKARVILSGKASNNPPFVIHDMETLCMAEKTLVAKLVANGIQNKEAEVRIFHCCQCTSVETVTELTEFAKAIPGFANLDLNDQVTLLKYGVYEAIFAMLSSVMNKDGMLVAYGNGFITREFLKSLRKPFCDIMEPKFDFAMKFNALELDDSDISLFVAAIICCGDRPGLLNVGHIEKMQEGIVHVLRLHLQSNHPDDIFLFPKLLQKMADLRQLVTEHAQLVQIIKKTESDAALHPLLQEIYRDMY

On to `CCCC(C)=O`, for which the call in test [1], in [2], in test [3], in test [4], in test [5] and in [6] was inactive. Moreover, the call in [7], in test [8] and in test [9] was inactive.

For the molecule `OCC#CCO`, the outcome in test [1], in test [2], in test [3], in test [4], in test [5] and in test [10] was inactive. The result in test [11], in test [7] and in [12] was inactive.

Take `COCCc1ccc(OCC(O)CNC(C)C)cc1` (stereo not drawn): the molecule was classed as inactive in test [1], in [2], in [3], in [4], in test [5] and in test [6]. In addition, the result in test [7], in test [13] and in [14] was inactive.

Take `COS(=O)(=O)O`: the call in test [1], in test [2], in test [3], in [4], in test [5] and in test [10] was inactive. Moreover, the outcome in [14] was inactive.

As for `CCC1CCCCC1`, the call in test [1], in [2], in test [3], in test [4], in test [5] and in [10] was inactive. Also, the call in test [11], in [7], in test [13], in test [14], in [8] and in test [9] was inactive.

As for `COc1ccc(CCC(C)=O)cc1`, the molecule was called inactive in [1], in [2], in [3], in test [4], in [5] and in test [10]. Further, the result in test [13], in test [14] and in [9] was inactive.

Consider `CC(C)CCCCCCCCCCCCCCC(=O)O`, for which the molecule was called inactive in test [1], in test [2], in [3], in [4], in [5] and in test [6]. For the same molecule, the molecule was classed as inactive in test [7], in [14], in test [9] and in test [12]. Also, the AC50 in [13] was 30.2 µM (active).

On to `O=C(O)CNc1ccccc1`, for which the molecule was called inactive in test [1], in test [2], in test [3], in test [4], in test [5] and in [10]. For the same molecule, the molecule was classed as inactive in test [11], in test [7], in [8] and in test [9]. Besides, the AC50 in [14] was 27.3 µM (active).

Regarding `OCCc1ccccc1`, the outcome in test [1], in [2], in [3], in test [4], in test [5] and in test [10] was inactive. Moreover, the outcome in test [11], in [7], in [14] and in test [12] was inactive.

With `O=C1NC2NC(=O)NC2N1` (stereo not drawn), the result in [1], in [2], in test [3], in test [5], in test [6] and in test [7] was inactive. The result in [13] and in [12] was inactive. The concentration at half-maximal activity (AC50) in test [4] is 0.167 µM (active).

In the case of `CC(=O)O[C@H]1C[C@@H]2CC[C@@]1(C)C2(C)C`, the molecule was classed as inactive in test [1], in test [2], in test [3], in [4], in test [5] and in test [10]. In addition, the result in [11], in test [7], in test [13], in [14] and in test [8] was inactive.

As for `CC1=NN(c2ccc(S(=O)(=O)O)cc2)C(=O)C1`, the molecule was classed as inactive in test [1], in test [2], in test [3], in test [4], in test [5] and in [10]. For the same molecule, the outcome in test [11], in test [7], in test [14], in test [8] and in test [12] was inactive.
